One may read the AC50 as the concentration giving half of the maximal activity seen.

A short description of assay [1]: ATG_PXRE_CIS: Attagene CIS-FACTORIAL HepG2 Assay for human Pregnane X Receptor Element (PXRE) (AID 2282957). As to conditions: HepG2 Attagene CIS-FACTORIAL PXRE reporter, mRNA; actives raise or lower the signal. The gist of the method: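 HepG2 cells transiently transfected with cis-regulated multiple reporter transcription units; endogenous factor activity measured as reporter mRNA 24 h after dosing. RT-PCR, fluorescent primer extension, HpaI digestion, capillary electrophoresis; bidirectional fit versus DMSO baseline.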

Assay [2] is described as follows: ATG_PPRE_CIS: Attagene CIS-FACTORIAL HepG2 Assay for human Peroxisome Proliferator-activated Response Element (PPRE) (AID 2282958). Conditions: HepG2 PPRE cis-element reporter, Attagene transcription factor profiling; actives raise or lower the signal. The gist of the method: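 HepG2, transient MRTU transfection (cis promoter elements, endogenous TFs). 24 h dosing. RNA → oligo(dT) RT → PCR → 6-FAM primer extension → HpaI digest → CE. Bidirectional fit vs DMSO.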

A short description of assay [3]: ATG_RORE_CIS: Attagene CIS-FACTORIAL HepG2 Assay for human RAR-related Orphan Receptor Element (RORE) (AID 2282959). Conditions: HepG2 Attagene cis-factorial RORE reporter, mRNA; actives raise or lower the signal. In outline:
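Transient MRTU transfection of human HepG2 liver cells (FuGene 6); 24 h compound exposure; TriZol RNA, oligo(dT) RT, PCR, FAM labeling, HpaI cut, CE fragment analysis. DMSO = negative control/baseline.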

A short description of assay [4]: ATG_Sox_CIS: Attagene CIS-FACTORIAL HepG2 Assay for human SRY-box transcription factor (SOX) (AID 2282960). Conditions: HepG2 Attagene cis-factorial SOX reporter, mRNA; actives raise or lower the signal. The gist of the method:
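Endogenous factor activity in human liver HepG2 cells carrying transfected cis-regulated reporter units. RNA taken 24 h post-dose, reverse-transcribed, PCR-amplified and sized by capillary electrophoresis. Gain or loss of signal fitted relative to DMSO.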

In assay [5] the target is Transcription factor Sp1 (Homo sapiens) (UniProt P08047). The experiment in a line: ATG_Sp1_CIS: Attagene CIS-FACTORIAL HepG2 Assay for human Specificity Protein 1 (Sp1) (AID 2282961). Conditions: HepG2 Sp1 cis-reporter transcription, actives raise or lower the signal. In outline:
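Transient MRTU-transfected HepG2, 24 h compound exposure. Total RNA → oligo(dT) RT → PCR of reporter → 6-FAM primer extension → HpaI digest → CE. Endpoint fitted both directions vs DMSO.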

The nature of assay [6]: ATG_SREBP_CIS: Attagene CIS-FACTORIAL HepG2 Assay for human Sterol Regulatory Element Binding (SREBP) (AID 2282962). As to conditions: HepG2 Attagene cis-factorial SREBP reporter, mRNA; actives raise or lower the signal. In outline: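 Transfected HepG2 (cis-regulated reporter library, endogenous TFs) → compound 24 h → total RNA → oligo(dT) RT → reporter-specific PCR → FAM primer extension, HpaI cut → CE fluorescence. Fit bidirectional vs DMSO.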

In assay [7] the target is Signal transducer and activator of transcription 3 (Homo sapiens) (UniProt P40763). The experiment in a line: ATG_STAT3_CIS: Attagene CIS-FACTORIAL HepG2 Assay for human Signal Transducer and Activator of Transcription 3 (STAT3) (AID 2282963). As to conditions: HepG2, Attagene cis-factorial STAT3 reporter transcription; actives raise or lower the signal. In outline: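 HepG2 cells transiently transfected with multiple cis-element-driven reporter units report endogenous transcription factor activity. After 24 h compound exposure, reporter mRNA is measured by RT-PCR, 6-FAM labelling, HpaI digestion and capillary electrophoresis. Fitted bidirectionally versus DMSO.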
Signal transducer and activator of transcription 3 (Homo sapiens), sequence (P40763 whole entry, looked up): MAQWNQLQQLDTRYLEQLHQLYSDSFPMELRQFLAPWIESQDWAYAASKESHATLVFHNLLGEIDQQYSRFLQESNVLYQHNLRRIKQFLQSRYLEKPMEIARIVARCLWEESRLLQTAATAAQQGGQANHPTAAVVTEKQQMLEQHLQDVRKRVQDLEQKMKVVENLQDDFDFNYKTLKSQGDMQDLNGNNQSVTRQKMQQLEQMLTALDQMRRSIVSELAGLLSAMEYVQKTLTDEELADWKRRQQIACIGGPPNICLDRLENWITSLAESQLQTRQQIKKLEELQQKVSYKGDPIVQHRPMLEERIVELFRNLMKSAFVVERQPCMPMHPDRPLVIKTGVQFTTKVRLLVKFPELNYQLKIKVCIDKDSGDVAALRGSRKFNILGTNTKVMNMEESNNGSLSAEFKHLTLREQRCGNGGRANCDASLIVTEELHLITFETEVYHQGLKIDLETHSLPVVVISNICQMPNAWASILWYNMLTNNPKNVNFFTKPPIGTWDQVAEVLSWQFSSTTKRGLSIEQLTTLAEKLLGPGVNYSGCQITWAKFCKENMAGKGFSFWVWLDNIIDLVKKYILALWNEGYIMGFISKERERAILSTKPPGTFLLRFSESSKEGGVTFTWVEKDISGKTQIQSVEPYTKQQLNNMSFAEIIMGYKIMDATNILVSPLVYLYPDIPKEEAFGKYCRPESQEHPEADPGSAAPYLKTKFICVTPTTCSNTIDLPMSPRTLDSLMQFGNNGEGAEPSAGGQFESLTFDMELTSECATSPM

Assay [8] is described as follows: ATG_TA_CIS: Attagene CIS-FACTORIAL HepG2 Assay for human TA Basal Promoter (AID 2282964). Conditions: HepG2 Attagene CIS-factorial TA basal promoter reporter; actives raise or lower the signal. The gist of the method:
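Read-out: fluorescent reporter-transcript fragments resolved by capillary electrophoresis after RT-PCR and HpaI digestion. Source: HepG2 cells carrying transiently transfected multi-reporter cis constructs, treated 24 h. Endpoint fitted bidirectionally relative to DMSO.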

Assay [9] can be described thus: ATG_TAL_CIS: Attagene CIS-FACTORIAL HepG2 Assay for human TAL Basal Promoter (AID 2282966).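 Note: background control endpoint measuring basal TAL promoter reporter mRNA not a specific factor.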 As to conditions: HepG2 Attagene cis-factorial TAL promoter reporter; actives raise or lower the signal. The gist of the method:
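HepG2 cells were transiently transfected with promoter-driven multiplexed reporter units and dosed for 24 h. Reporter mRNA was measured by RT-PCR with capillary electrophoresis fluorescence; bidirectional fits used DMSO as baseline, serving as a background control.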

Assay [10] can be described thus: ATG_TGFb_CIS: Attagene CIS-FACTORIAL HepG2 Assay for human Transforming Growth Factor (TGF) (AID 2282967). As to conditions: HepG2 Attagene CIS TGFb reporter, mRNA transcription; actives raise or lower the signal. In outline: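 Transient MRTU transfection of HepG2 (FuGene 6). Dose 24 h. TriZol RNA, oligo(dT) RT, PCR, 6-FAM primer extension, HpaI cut, CE. Bidirectional fit, DMSO = baseline.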

Assay [11] can be described thus: ATG_VDRE_CIS: Attagene CIS-FACTORIAL HepG2 Assay for human Vitamin D Receptor Element (VDRE) (AID 2282968). As to conditions: HepG2 VDRE cis-reporter transcription, actives raise or lower the signal. The gist of the method: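 Transiently transfected HepG2 cells carrying cis-regulated reporter transcription units were exposed for 24 h. Reporter mRNA was measured by RT-PCR with fluorescent labelling and capillary electrophoresis, and fitted in both directions against DMSO.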

Assay [12] deals with Estrogen receptor (Homo sapiens) (UniProt P03372). The assay is described as follows: ATG_ERa_TRANS: Attagene TRANS-FACTORIAL HepG2 Assay for human Estrogen Receptor alpha (ERa) (AID 2282970; active = hit-call score of the fitted dose curve at least 0.9, where 1 is the maximum). As to conditions: HepG2 Attagene TRANS ERa GAL4 reporter, mRNA. The gist of the method: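 HepG2 cells transiently transfected with multiplexed GAL4-UAS reporter units; ERa activity read via exogenous chimeric NR-Gal4 protein. After 24 hour compound exposure, reporter mRNA measured by RT-PCR with 6-FAM labelling and capillary electrophoresis; gain-of-signal fitted relative to DMSO.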
Estrogen receptor (Homo sapiens), sequence (P03372 whole entry, looked up, the tested form may be a part): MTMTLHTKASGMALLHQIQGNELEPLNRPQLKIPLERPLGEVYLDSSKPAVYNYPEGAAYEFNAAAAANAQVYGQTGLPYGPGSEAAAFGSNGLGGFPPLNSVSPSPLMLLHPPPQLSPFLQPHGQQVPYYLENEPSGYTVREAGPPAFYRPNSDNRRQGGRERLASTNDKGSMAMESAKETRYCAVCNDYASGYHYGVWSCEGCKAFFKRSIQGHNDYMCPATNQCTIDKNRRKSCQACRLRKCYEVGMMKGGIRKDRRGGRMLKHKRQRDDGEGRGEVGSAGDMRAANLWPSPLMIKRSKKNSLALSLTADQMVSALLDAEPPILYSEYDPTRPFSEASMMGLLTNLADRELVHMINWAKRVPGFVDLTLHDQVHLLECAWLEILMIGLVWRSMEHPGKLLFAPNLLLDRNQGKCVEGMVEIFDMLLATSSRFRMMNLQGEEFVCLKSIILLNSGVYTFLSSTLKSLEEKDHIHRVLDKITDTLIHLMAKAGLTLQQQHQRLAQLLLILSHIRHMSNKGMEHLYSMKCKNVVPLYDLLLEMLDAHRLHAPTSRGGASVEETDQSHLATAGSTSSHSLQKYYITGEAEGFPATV

The target of assay [13] is Steroid hormone receptor ERR1 (Homo sapiens) (UniProt P11474). The assay is described as follows: ATG_ERRa_TRANS: Attagene TRANS-FACTORIAL HepG2 Assay for human Estrogen-Related Receptor alpha (ERRa) (AID 2282971; active = hit-call score of the fitted dose curve at least 0.9, where 1 is the maximum). As to conditions: HepG2 Attagene TRANS reporter, ERRa transactivation. In outline: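 HepG2 cells transiently transfected with multiplexed GAL4-UAS reporter units reading chimeric ERRa-Gal4 activity; 24 h compound exposure. Reporter mRNA measured by RT-PCR, 6-FAM labelling, HpaI digest and capillary electrophoresis; gain of signal fitted versus DMSO baseline.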
Steroid hormone receptor ERR1 (Homo sapiens), sequence (P11474 whole entry, looked up, the tested form may be a part): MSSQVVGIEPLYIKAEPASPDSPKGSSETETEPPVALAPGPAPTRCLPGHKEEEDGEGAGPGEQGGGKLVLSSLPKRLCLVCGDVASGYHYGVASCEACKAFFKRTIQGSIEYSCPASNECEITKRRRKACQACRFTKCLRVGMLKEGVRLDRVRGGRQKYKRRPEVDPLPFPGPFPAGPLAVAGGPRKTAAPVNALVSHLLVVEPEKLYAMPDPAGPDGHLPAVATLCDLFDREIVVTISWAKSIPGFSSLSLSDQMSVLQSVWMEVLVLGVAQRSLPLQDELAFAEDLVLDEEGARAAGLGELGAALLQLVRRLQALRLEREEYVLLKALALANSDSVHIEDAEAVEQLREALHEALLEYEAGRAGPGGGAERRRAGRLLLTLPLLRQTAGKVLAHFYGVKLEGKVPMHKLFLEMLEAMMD

Assay [14] concerns the target X-box-binding protein 1 (Homo sapiens) (UniProt P17861). The experiment in a line: ATG_Xbp1_CIS: Attagene CIS-FACTORIAL HepG2 Assay for human X-box Binding Protein 1 (XBP1) (AID 2282972). Conditions: HepG2 XBP1 cis-element reporter, Attagene multiplex; actives raise or lower the signal. The gist of the method:
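HepG2, transient MRTU transfection (cis-promoter driven), 24 h compound exposure. Total RNA → oligo(dT) RT → PCR → 6-FAM labeling → HpaI cut → CE. Bidirectional fit vs DMSO.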

The target of assay [15] is Glucocorticoid receptor (Homo sapiens) (UniProt P04150). The experiment in a line: ATG_GR_TRANS: Attagene TRANS-FACTORIAL HepG2 Assay for human Glucocorticoid Receptor (GR) (AID 2282978; active = hit-call score of the fitted dose curve at least 0.9, where 1 is the maximum;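 note: activators score as hits since higher reporter transcript over DMSO is fitted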). As to conditions: HepG2 Attagene TRANS GR reporter, mRNA transcription. In outline: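 Fluorescent capillary-electrophoresis quantitation of reporter mRNA is the readout, taken 24 h after dosing human HepG2 cells carrying transiently transfected GAL4-UAS reporter units activated by chimeric NR-GAL4 fusions; activity scored as induction over DMSO.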
Glucocorticoid receptor (Homo sapiens), sequence (P04150 whole entry, looked up, the tested form may be a part): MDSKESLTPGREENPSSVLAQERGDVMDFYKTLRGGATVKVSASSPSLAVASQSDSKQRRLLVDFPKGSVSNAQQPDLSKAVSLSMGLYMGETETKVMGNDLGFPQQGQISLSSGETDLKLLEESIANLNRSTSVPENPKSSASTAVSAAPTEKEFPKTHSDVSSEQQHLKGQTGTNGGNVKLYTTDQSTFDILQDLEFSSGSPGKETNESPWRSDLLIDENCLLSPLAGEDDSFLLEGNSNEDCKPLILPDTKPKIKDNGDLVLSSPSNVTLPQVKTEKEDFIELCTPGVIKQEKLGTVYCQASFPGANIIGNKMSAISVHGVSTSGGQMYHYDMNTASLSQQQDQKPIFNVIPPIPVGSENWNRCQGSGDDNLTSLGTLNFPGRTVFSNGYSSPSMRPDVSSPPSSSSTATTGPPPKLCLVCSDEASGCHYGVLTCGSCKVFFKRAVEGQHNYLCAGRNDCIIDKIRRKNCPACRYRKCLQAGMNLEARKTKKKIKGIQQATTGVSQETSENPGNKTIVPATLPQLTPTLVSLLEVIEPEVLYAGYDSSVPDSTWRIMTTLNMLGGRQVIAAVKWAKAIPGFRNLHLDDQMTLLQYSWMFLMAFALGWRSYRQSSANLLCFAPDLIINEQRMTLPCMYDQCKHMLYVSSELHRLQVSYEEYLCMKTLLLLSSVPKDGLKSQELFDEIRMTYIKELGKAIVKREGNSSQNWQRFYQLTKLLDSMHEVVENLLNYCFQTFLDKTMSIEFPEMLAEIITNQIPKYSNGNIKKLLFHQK

Assay [16] in a line: ATG_TCF_b_cat_CIS: Attagene CIS-FACTORIAL HepG2 Assay for human T-Cell-Factor with beta-catenin (TCF/b-cat) (AID 2282965). Conditions: HepG2 TCF/beta-catenin cis-reporter transcription, actives raise or lower the signal. The gist of the method:
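HepG2, transient MRTU transfection, cis-element-driven reporters (endogenous TFs). 24 h compound exposure. Readout: reporter mRNA by RT-PCR + 6-FAM primer extension, HpaI digest, capillary electrophoresis. Gain/loss fit vs DMSO baseline.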

Assay [17] in a line: ATG_GAL4_TRANS: Attagene TRANS-FACTORIAL HepG2 Assay for GAL4 (Internal Marker) (AID 2282976; active = hit-call score of the fitted dose curve at least 0.9, where 1 is the maximum). Conditions: HepG2 Attagene TRANS GAL4 internal marker reporter. The gist of the method:
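HepG2 cells transiently transfected with multiplexed GAL4-UAS reporter constructs were dosed for 24 h. Reporter mRNA was measured by RT-PCR, 6-FAM primer extension, HpaI digestion and capillary electrophoresis, and gain of signal was fitted relative to DMSO.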

The nature of assay [18]: ATG_M_19_TRANS: Attagene TRANS-FACTORIAL HepG2 Assay for M19 Transcription Factor (Internal Marker) (AID 2282974; active = hit-call score of the fitted dose curve at least 0.9, where 1 is the maximum). As to conditions: HepG2 Attagene TRANS-FACTORIAL M19 internal marker reporter. The gist of the method: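 Fluorescence of 6-FAM-labelled reporter cDNA fragments, separated by capillary electrophoresis, served as the readout. These derived from HepG2 cells carrying transfected GAL4-UAS reporter units after 24 h dosing, with DMSO as negative control.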

The structures appear in SMILES notation. Records with an inconclusive call do not appear. The source made the active and inactive calls. Rule for the calls, unless noted: active = hit-call score of the fitted dose curve at least 0.9, where 1 is the maximum; inactive = score below 0.9.

Transcription factor Sp1 (Homo sapiens), sequence (P08047 whole entry, looked up): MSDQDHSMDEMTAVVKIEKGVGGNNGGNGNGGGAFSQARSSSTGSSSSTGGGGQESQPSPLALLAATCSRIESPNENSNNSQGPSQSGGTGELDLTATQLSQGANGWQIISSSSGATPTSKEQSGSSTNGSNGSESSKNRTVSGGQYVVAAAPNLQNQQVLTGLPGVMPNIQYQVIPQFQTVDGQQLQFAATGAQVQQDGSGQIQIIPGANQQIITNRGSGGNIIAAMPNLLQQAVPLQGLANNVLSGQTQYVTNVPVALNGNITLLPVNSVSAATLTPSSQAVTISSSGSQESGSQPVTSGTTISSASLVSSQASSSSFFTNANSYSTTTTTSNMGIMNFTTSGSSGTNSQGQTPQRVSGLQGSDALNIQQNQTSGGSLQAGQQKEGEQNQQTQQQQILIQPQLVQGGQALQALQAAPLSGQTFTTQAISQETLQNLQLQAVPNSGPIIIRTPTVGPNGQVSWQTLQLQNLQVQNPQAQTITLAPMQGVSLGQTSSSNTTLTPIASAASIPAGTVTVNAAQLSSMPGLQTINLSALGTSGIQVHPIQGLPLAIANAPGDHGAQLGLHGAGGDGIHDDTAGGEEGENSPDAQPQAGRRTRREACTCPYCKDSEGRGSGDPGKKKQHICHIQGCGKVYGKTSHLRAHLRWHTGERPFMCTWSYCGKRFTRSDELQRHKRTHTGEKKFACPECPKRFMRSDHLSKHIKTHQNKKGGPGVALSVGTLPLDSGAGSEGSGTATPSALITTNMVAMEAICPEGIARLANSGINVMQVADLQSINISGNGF
X-box-binding protein 1 (Homo sapiens), sequence (P17861 whole entry, looked up): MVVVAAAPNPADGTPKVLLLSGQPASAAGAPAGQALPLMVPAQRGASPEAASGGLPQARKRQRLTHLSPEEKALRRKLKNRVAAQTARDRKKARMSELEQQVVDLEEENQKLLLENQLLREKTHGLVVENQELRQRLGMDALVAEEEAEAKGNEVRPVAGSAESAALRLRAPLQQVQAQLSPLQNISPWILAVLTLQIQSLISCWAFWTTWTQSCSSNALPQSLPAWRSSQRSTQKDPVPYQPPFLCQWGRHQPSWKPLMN

Consider `Clc1ccc2c(Cl)ccnc2c1`, for which the compound was classed as inactive in assay [1], in [3], in assay [4], in assay [5], in [6] and in assay [7]. For the same compound, the outcome in [8], in assay [9], in assay [10], in assay [11], in assay [12] and in [13] was inactive. The compound was classed as inactive in assay [14] and in assay [15]. Besides, the AC50 in [2] is 41.2 µM (active).
On to `c1cc[nH]c1`, for which the compound was classed as inactive in assay [1], in assay [2], in assay [3], in [4], in assay [5] and in [6]. Also, the result in assay [7], in [8], in assay [16], in assay [9], in [10] and in assay [11] was inactive. In addition, the call in [13], in assay [14], in assay [17] and in assay [15] was inactive.
For `Oc1c(Cl)ccc(Cl)c1Cl`, the AC50 in assay [1] is 49.8 µM (active); in assay [2] it was 40.4 µM (active). Also, the result in assay [3], in assay [4], in assay [5], in assay [6], in [7] and in assay [8] was inactive. Moreover, the outcome in assay [16], in [9], in [10], in [11] and in [14] was inactive.
Regarding `Cc1cc(Cc2cc(C)cc(C(C)(C)C)c2O)c(O)c(C(C)(C)C)c1`, the concentration at half-maximal activity (AC50) was 0.0497 µM (active) in assay [1]; 153 µM (active) in assay [4]; 93.6 µM (active) in assay [5]; 160 µM (active) in assay [7]; 180 µM (active) in [16]; 56.6 µM (active) in assay [10]. Also, the half-maximal activity concentration (AC50) in assay [14] is 25 µM (active). Moreover, the result in [2], in assay [3], in assay [6], in assay [8], in assay [9] and in assay [11] was inactive. Moreover, the result in [12] and in assay [18] was inactive.

For the origin of these results see PubChem BioAssay (EPA / NIEHS).
